PubChem BioAssay (NCATS)
Where “and” joins values, the source holds several entries; their conditions need not be identical. Equal values may be shown once. Unmarked numbers belong to inactive results. Results filed as inconclusive are left out. Where a call stands in place of a potency, no number is given. Calls of active or inactive are those of the source. Unless noted, calls come from the whole dose curve; as a rule, active = well fitted curve in the direction sought with a large enough effect; inconclusive = small, poorly fitted or top-dose-only effect, or another doubt; inactive = no such curve, though single readings can be large; an effect the other way counts as inactive or inconclusive.

Experiments:
[1] = AP1 Signaling Pathway (AID 357; active = well fitted curve in either direction with a large enough effect, not every such curve was filed as active;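 note: ME-180 reporter cells stimulated with EGF at its EC50 level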); conditions: ME-180 AP-1-bla reporter, EGF-induced, beta-lactamase ratio, 5 h; at 7.69 µM (top of the series) unless noted
Method in brief: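 First, ME-180 AP-1-bla cells were cultured overnight at 37 °C in low-serum Opti-MEM. Next, titrated compounds with EC50 EGF were incubated 5 hours. Finally, CCF4 was added for 2.5 hours and the 460/530 nm ratio recorded.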

[2] = target: Cytochrome P450 1A2 (Homo sapiens) (UniProt P05177); test: p450-cyp1a2 (AID 410; calls by dose curve; note: potency is the fitted concentration of half-maximal effect)
Method in brief: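 Luminescent demethylation readout: Luciferin-ME (100uM, equal to Km) turned over by 20nM CYP1A2 for 60 min at room temperature after NADPH regeneration addition, following 10 min compound preincubation. Normalization used 57 uM furafylline as full inhibition.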

[3] = NFAT Signaling Pathway (AID 444; active = well fitted curve in either direction with a large enough effect, not every such curve was filed as active;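 note: carbachol stimulus at about its EC50 of 1 µM final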); conditions: Jurkat NFAT-bla M1, carbachol, beta-lactamase ratio, 5 h; at 7.69 µM (top of the series) unless noted
Method in brief: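 Jurkat cells with NFAT-driven β-lactamase reporter and co-expressed M1 receptor, stimulated with carbachol (final 1 uM, ~EC50), compound titration, 5 h at 37 °C. CCF4 loaded 1 h at RT; 460/530 nm ratio gave %activity and AC50.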

[4] = Stat Signaling Pathway (AID 446; active = well fitted curve in either direction with a large enough effect, not every such curve was filed as active;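 note: ME-180 cervical cancer cells given 40 pM IL-6 alongside compound; SIE-controlled beta-lactamase reporter measured as 460/530 nm FRET emission ratio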); conditions: ME-180 (cervical carcinoma) SIE beta-lactamase reporter, IL-6 stimulated, 5 h; at 7.69 µM (top of the series) unless noted
Method in brief: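 Normalization used AC90 stimulation (300 pM IL-6) and AC90 inhibition (125 nM pan-JAK inhibitor at 40 pM IL-6). The underlying signal is SIE-driven beta-lactamase in ME-180 cells after 5 h IL-6 exposure with compound.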

[5] = target: Glucocorticoid receptor (Homo sapiens) (UniProt P04150); test: GR-GFP Redistribution (AID 450;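 active = compounds whose dose series gives a full or clear partial fitted curve of increased nuclear translocation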; note: potency is the fitted concentration of half-maximal effect); conditions: U2OS GR-GFP nuclear translocation, laser cytometry, 2 h
[6] = target: Glucocorticoid receptor (Homo sapiens) (UniProt P04150); test: GR-EFC Redistribution (AID 451; calls by dose curve; note: potency is the fitted concentration of half-maximal effect); conditions: CHO-K1 GR-EFC translocation, beta-gal luminescence, 2 h
Method in brief: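 CHO-K1 cells expressing nuclear EA and GR-ED fragments of b-gal; compounds titrated up to 46 uM final, 2 h at 37 C. GR nuclear translocation read as complemented b-gal luminescence after 1 h RT detection.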

[7] = target: Mitogen-activated protein kinase 10 (Mus musculus) (UniProt Q61831); test: JNK3 AlphaScreen Assay (AID 530; active = well fitted curve in either direction with a large enough effect, not every such curve was filed as active;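 note: kinase came from lysate of stimulated human HepG2 cells; signal reports phosphorylation of biotinylated GST-cJun 1-79 at Ser73 with 10 µM ATP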)
Method in brief: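 Activity was read by AlphaScreen after JNK3-containing HepG2 lysate (cytokine pre-activated) phosphorylated biotinylated GST-cJun with 10 uM ATP at room temperature. Phospho-Ser73 cJun antibody with Protein-A acceptor beads provided detection.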

[8] = target: 3',5'-cyclic-AMP phosphodiesterase 4B (Homo sapiens) (UniProt Q07343); test: qHTS Assay for Inhibitors of PDE-IV (AID 607; active = well fitted activation curve with a large enough effect in the main read-out, with a control signal flat, not every such curve was filed as active)
Method in brief: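 HEK293 ACTOne cells with CNG channel (1000/well), endogenous PDE4; membrane potential dye, compounds up to 22.9 uM final. Fluorescence Ex 535/Em 590; RO 20-1724 (100 uM final) as reference.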

[9] = target: Guanine nucleotide-binding protein G(i) subunit alpha-1 (Homo sapiens) (UniProt P63096); test: qHTS Assay for Inhibitors of RGS12 GoLoco Motif Activity (Green Fluorophore) (AID 879);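 note: negative values mean loss of peptide binding seen as reduced polarization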
Method in brief: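 A drop in FITC polarization marked displacement of the FITC-tagged RGS12 GoLoco peptide (10 nM) from Gαi1 (50 nM). Compounds were incubated 10 min at room temperature in Tris pH 7.5 buffer containing 150 mM NaCl, 0.1 mM GDP and 0.05% NP40; unlabeled peptide titration served as control.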

[10] = target: Muscarinic acetylcholine receptor M1 (Rattus norvegicus) (UniProt P08482); test: qHTS Assay for Antagonists of Acetylcholine Muscarinic M1 Receptor: Measurement of IP-One Response (AID 944); note: nearly all actives have a fitted effect of over 75% in size
Method in brief: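 IP1 accumulation measured via TR-FRET between d2-IP1 and Eu-cryptate anti-IP1 antibody after carbachol (200 nM, EC80) stimulation for 30 min; rat M1-transfected CHO cells received compound 10 min before agonist.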

[11] = target: Pyruvate kinase (Leishmania mexicana) (UniProt Q27686); test: qHTS Validation Assay for Inhibitors of Leishmania Mexicana Pyruvate Kinase (AID 945)
Method in brief: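 Compounds are tested as eight-point concentration series. Reactions contain 0.2 nM LmPYK E451W, 0.5 mM PEP, 0.1 mM ADP, 7 mM MgCl2 and 50 mM KCl at pH 7.2, run 1 h at room temperature, then read by PKLight luminescence.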

[12] = target: Pyruvate kinase PKM (Homo sapiens) (UniProt P14618); test: qHTS Assay for Activators of Human Muscle Pyruvate Kinase (AID 954; active = well fitted curve in the direction sought with a large enough effect, not every such curve was filed as active)
Method in brief: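 Compound pinned into substrate mix (0.5 mM PEP, 0.1 mM ADP), then 0.1 nM PKM2 added; 1 h, RT. Stop/detection luciferase reagent added, luminescence read. Normalized to no-inhibition and no-enzyme or reference-inhibitor controls.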

[13] = target: Alpha-galactosidase (Coffea arabica) (UniProt Q42656); test: Counterscreen for Glucocerebrosidase Inhibitors: qHTS Assay for Coffee Bean alpha-Galactosidase at pH 4.5 (AID 957)
Method in brief: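 Fluorogenic qHTS at pH 4.5 (citrate buffer with Tween-20): 2 nM enzyme, 80 uM 4-MU-alpha-galactoside substrate, compound titrated 0.7 nM to 77 uM, 20 min room temperature. Glycine/NaOH stop; 4-MU read Ex 365/Em 440; Hill-equation AC50 against no-enzyme and enzyme controls.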

[14] = target: Alpha-galactosidase A (Homo sapiens) (UniProt P06280); test: Counterscreen for Glucocerebrosidase Inhibitors: qHTS Assay for Human alpha-Galactosidase at pH 4.5 (AID 992)
Method in brief: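 Steps: enzyme (2 nM final), then compound across 0.7 nM to 77 uM, then 80 uM fluorogenic galactopyranoside substrate; incubate 20 min at room temperature; quench at pH 10; measure fluorescence at 365/440 nm.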

[15] = target: alpha-glucosidase (Oryza sativa, rice) (UniProt Q653V4); test: Counterscreen for Glucocerebrosidase Inhibitors: qHTS Assay for Rice alpha-Glucosidase at pH 5.0 (AID 997)
Method in brief: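 Endpoint fluorogenic assay at pH 5.0: compounds (0.7 nM to 77 uM) titrated against 4 nM rice enzyme and 400 uM 4-MU-alpha-glucoside for 20 min at room temperature; NaOH/glycine stop, read ex 365/em 440 nm, Hill-fitted AC50.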

[16] = target: Alpha-galactosidase (Coffea arabica) (UniProt Q42656); test: Counterscreen for Glucocerebrosidase Inhibitors: qHTS Assay for Coffee Bean alpha-Galactosidase at pH 5.9 (AID 998)
Method in brief: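 Enzyme 2 nM + cpd (0.7 nM–77 uM titration) + 4-MU-alpha-Gal 80 uM, pH 5.9 citrate/Tween-20, RT 20 min, NaOH/glycine stop pH 10, fluor 365/440. Normalized to no-enzyme and full-activity controls; Hill-fit AC50.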

[17] = target: Cytochrome P450 3A4 (Homo sapiens) (UniProt P08684); test: qHTS Assay for Activators of Cytochrome P450 3A4 (AID 885); note: nearly all actives have a fitted effect of over 65% in size
Method in brief: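 Human CYP3A4 dealkylates Luciferin-PPXE to luciferin, which luciferase detection converts to light. Substrate was at its KM (25uM), buffer 200mM KPO4, reaction 60 min at RT.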

[18] = qHTS Assay for Identification of Small Molecule Agonists for Thrombopoietin (TPO) Signaling Pathway (AID 917)
Method in brief: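 Quantitative HTS for pathway activators: compounds were pin-transferred onto IL-3-starved Ba/F3 cells expressing human TPO receptor, TPO was added at its EC50 (26 pM final), and after 24 hrs at 37 C reporter luciferase was measured.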

[19] = target: Cytochrome P450 2D6 (Homo sapiens) (UniProt P10635); test: qHTS Assay for Inhibitors and Substrates of Cytochrome P450 2D6 (AID 891); note: potency is the fitted concentration of half-maximal effect; nearly all actives have a fitted effect of over 60% in size
Method in brief: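 Luminescent read-out of luciferin formed by 5 nM human CYP2D6 demethylating 30 uM Luciferin-ME EGE (Km level) over 60 min at room temperature after NADPH regeneration addition. Data normalized to full inhibition by 1.43 uM quinidine.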

Sequence of Alpha-galactosidase A (Homo sapiens) (P06280 whole entry, looked up): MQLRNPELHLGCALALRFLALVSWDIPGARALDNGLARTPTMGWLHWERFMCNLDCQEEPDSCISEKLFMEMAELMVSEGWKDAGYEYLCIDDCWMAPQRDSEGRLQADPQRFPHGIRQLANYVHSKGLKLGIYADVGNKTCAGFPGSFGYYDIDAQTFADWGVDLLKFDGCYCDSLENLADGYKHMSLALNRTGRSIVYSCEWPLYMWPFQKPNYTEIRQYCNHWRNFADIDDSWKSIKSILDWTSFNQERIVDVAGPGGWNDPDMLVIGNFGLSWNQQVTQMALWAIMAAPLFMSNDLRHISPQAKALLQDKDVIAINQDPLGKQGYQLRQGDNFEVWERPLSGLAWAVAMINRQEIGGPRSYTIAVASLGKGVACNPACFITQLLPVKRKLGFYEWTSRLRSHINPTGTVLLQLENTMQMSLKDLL
Sequence of 3',5'-cyclic-AMP phosphodiesterase 4B (Homo sapiens) (Q07343 whole entry, looked up): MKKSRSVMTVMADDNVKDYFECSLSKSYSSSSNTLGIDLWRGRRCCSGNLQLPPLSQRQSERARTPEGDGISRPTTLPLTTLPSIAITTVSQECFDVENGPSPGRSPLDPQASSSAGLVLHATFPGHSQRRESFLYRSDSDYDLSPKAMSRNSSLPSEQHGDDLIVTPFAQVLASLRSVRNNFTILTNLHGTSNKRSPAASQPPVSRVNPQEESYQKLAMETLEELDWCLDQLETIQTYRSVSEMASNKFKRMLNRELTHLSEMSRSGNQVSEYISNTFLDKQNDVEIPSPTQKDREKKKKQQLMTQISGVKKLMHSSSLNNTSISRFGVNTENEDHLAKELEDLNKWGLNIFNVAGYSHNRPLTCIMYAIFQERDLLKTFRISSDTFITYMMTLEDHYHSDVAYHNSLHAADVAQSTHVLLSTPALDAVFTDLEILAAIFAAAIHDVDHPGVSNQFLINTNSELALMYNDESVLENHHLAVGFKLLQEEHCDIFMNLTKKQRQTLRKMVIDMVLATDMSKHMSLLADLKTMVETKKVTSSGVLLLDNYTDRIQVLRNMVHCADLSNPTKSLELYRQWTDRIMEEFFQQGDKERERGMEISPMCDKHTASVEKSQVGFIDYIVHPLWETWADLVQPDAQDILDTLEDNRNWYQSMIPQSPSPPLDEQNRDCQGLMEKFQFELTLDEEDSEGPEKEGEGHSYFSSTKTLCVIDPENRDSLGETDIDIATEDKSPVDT
Sequence of Cytochrome P450 3A4 (Homo sapiens) (P08684 whole entry, looked up): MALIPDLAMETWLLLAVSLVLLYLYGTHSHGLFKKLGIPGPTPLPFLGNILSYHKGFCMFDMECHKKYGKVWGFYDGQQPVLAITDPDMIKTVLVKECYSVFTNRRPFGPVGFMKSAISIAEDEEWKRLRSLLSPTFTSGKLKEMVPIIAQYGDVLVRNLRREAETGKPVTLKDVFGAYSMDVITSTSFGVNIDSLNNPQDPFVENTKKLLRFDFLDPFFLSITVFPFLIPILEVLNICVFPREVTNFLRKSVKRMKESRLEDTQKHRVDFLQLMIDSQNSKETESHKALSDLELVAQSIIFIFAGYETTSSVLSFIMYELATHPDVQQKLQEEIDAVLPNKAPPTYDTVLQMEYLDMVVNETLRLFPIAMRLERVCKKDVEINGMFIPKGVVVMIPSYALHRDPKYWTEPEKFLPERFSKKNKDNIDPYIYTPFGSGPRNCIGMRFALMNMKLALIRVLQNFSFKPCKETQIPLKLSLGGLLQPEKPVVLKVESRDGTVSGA
Sequence of Pyruvate kinase PKM (Homo sapiens) (P14618 whole entry, looked up): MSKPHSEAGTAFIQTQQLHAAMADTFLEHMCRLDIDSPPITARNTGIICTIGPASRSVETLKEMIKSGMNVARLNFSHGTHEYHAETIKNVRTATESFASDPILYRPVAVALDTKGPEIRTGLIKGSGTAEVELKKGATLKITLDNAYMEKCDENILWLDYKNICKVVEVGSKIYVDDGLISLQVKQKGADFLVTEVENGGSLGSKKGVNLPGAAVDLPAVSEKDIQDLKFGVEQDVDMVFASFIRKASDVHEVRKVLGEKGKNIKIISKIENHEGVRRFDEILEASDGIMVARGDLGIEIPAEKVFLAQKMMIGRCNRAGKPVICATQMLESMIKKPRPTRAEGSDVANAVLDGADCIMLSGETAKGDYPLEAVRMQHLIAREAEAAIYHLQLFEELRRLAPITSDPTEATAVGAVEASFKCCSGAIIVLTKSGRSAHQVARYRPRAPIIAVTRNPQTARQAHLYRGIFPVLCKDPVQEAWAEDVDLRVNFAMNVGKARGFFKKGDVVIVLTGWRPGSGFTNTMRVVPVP
Sequence of Muscarinic acetylcholine receptor M1 (Rattus norvegicus) (P08482 whole entry, looked up): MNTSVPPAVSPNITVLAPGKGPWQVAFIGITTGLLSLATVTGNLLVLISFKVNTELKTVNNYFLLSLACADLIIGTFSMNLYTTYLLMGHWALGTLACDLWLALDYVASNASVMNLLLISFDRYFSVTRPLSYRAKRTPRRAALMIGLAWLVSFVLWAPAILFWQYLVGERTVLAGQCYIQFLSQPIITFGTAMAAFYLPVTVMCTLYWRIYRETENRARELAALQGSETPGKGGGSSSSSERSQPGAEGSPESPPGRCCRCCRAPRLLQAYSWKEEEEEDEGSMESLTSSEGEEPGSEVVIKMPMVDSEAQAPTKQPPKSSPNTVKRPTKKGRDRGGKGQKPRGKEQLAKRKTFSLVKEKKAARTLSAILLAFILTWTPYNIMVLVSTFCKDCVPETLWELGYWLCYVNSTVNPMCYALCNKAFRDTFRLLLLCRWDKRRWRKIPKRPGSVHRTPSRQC
Sequence of Alpha-galactosidase (Coffea arabica) (Q42656 whole entry, looked up): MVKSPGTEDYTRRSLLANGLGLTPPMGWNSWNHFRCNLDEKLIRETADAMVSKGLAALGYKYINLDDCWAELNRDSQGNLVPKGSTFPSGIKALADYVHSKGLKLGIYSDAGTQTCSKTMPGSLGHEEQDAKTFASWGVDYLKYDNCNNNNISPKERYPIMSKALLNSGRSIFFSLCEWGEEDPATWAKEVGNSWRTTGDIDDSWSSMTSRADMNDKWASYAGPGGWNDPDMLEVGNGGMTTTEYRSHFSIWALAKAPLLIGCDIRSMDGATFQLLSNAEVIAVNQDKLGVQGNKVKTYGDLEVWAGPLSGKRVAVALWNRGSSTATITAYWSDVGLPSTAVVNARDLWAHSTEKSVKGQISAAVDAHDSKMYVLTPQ
Sequence of Pyruvate kinase (Leishmania mexicana) (Q27686 2-499 E452W): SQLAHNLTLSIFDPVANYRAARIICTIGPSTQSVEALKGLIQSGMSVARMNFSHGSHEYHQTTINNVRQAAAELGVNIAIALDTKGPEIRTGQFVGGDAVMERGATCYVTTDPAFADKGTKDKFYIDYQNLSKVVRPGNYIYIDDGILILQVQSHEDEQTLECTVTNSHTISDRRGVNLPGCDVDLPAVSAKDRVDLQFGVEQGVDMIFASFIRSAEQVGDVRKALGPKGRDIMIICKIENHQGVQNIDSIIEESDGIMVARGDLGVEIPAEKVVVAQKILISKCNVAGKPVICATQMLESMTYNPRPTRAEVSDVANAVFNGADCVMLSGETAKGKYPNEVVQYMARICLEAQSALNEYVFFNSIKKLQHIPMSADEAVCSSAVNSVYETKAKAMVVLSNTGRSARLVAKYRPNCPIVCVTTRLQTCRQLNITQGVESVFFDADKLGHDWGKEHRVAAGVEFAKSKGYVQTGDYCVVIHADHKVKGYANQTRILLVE
Sequence of Glucocorticoid receptor (Homo sapiens) (P04150 whole entry, looked up, the tested form may be a part): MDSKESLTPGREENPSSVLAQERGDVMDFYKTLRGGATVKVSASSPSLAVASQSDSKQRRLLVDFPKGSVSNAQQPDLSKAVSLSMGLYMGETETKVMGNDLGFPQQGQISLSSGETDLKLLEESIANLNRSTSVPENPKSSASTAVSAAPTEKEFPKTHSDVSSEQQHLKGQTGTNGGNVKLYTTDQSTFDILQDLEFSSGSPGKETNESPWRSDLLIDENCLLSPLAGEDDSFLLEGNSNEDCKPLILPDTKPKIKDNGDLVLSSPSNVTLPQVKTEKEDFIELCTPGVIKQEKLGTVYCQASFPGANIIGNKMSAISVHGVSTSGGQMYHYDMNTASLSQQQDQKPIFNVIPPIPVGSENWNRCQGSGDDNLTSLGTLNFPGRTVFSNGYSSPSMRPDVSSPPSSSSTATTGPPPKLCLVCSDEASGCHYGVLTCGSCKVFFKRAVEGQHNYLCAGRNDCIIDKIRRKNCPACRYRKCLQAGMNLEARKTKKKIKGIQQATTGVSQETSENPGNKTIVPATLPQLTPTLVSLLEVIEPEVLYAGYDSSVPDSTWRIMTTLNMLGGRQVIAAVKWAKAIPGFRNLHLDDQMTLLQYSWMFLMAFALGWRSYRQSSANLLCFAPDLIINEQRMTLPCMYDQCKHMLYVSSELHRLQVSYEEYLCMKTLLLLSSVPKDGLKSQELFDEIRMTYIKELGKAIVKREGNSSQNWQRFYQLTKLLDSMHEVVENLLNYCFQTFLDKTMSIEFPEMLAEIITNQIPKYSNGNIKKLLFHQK
Sequence of Cytochrome P450 1A2 (Homo sapiens) (P05177 whole entry, looked up): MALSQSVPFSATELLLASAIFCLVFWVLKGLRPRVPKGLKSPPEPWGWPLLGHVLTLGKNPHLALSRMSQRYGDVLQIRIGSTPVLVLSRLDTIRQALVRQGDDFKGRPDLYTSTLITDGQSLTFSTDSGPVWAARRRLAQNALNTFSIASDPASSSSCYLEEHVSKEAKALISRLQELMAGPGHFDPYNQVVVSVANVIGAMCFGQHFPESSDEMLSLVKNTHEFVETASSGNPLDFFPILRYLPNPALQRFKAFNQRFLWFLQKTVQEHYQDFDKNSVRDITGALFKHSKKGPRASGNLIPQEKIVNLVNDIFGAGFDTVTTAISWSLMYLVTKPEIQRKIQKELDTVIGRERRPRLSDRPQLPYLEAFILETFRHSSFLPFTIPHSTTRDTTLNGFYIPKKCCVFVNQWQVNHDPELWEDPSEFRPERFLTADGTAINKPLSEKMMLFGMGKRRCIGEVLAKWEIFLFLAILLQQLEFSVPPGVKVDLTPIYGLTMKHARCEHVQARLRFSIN

SMILES	activity change, negative = inhibition [1]	Potency [2]	activity change, negative = inhibition [3]	activity, negative = inhibition [4]	Potency [5]	Potency [6]	activity change, negative = inhibition [7]	outcome [8]	Potency [7]	outcome [9]	Potency [10]	outcome [11]	outcome [12]	outcome [13]	outcome [14]	outcome [15]	outcome [16]	Potency [17]	outcome [18]	Potency [19]
O=[As](O)(O)c1ccc2nc3cc([As](=O)(O)O)ccc3nc2c1	0.372%	inactive	20.7%	-4.42%	> 46 µM	> 9.22 µM	-2.18% [at 11.4 µM]	inactive	–	–	–	–	–	–	–	–	–	–	–	–
CC(C)[C@@]1(NC(=O)[C@H]2C[C@H]3c4cccc5[nH]cc(c45)C[C@@H]3N(C)C2)O[C@]2(O)[C@H]3CCCN3C(=O)[C@H](Cc3ccccc3)N2C1=O	-10% [at 38 µM]	inactive	1.76% [at 38 µM]	-34.2% [at 38 µM]	> 46 µM	> 46 µM	–	inactive	inactive	–	–	–	–	–	–	–	–	–	–	–
O=C(O)[C@H]1[C@H](C(=O)O)[C@H]2CC[C@@H]1O2	-9.16% [at 38 µM]	inactive	-8.52% [at 38 µM]	-14.7% [at 38 µM]	> 46 µM	> 46 µM	–	inactive	inactive	inactive	inactive	inactive	inactive	inactive	inactive	inactive	inactive	–	–	–
NC[C@H](O)c1cc(O)c(O)cc1F	-2.42% [at 38 µM]	inactive	4.54% [at 38 µM]	10.9% [at 38 µM]	> 46 µM	> 46 µM	–	inactive	–	inactive	inactive	inactive	inactive	inactive	inactive	inactive	inactive	inactive	inactive	–
CN1C[C@@H](CS(=O)(=O)N(C)C)C[C@H]2c3cccc4c3c(cn4C)C[C@@H]21	2.96% [at 38 µM]	25.1 µM (active)	4.13% [at 38 µM]	-10.8% [at 38 µM]	> 46 µM	> 46 µM	–	inactive	inactive	–	inactive	inactive	inactive	inactive	inactive	inactive	inactive	–	inactive	3.98 µM (active)
C#CCN[C@@H](C)Cc1ccccc1	1.81% [at 38 µM]	15.8 µM (active)	0.0477% [at 38 µM]	-23.9% [at 38 µM]	> 46 µM	> 46 µM	–	inactive	inactive	inactive	inactive	inactive	inactive	inactive	inactive	inactive	inactive	–	inactive	–
Nc1ncnc2c1ncn2[C@@H]1O[C@@H](COP(=O)(O)CP(=O)(O)OP(=O)(O)O)[C@H](O)[C@@H]1O	-0.584% [at 38 µM]	inactive	3.86% [at 38 µM]	-9.36% [at 38 µM]	> 46 µM	–	–	inactive	inactive	inactive	inactive	inactive	inactive	inactive	inactive	inactive	inactive	–	inactive	–
Cc1nc2ccccc2cc1C[N+]12CN3CN(CN(C3)C1)C2	-8.29%	0.631 µM (active)	6.19%	6.99%	> 46 µM	> 9.22 µM	0.875% [at 11.4 µM]	inactive	–	–	–	–	–	–	–	–	–	–	–	–
N=C(N)SCc1ccc(Cl)c2ccccc12 (tested in a mixture with another compound)	6.29% and 5.72%	251 nM (active) and 158 nM (active)	-1.16%	-8.84% and -10.7%	–	–	3.26% [at 11.4 µM] and 4.92% [at 11.4 µM]	inactive	–	–	–	–	–	–	–	–	–	–	–	3.16 µM (active)
COc1cc(C[C@H](C)N)c(OC)cc1I	8.22% [at 38 µM] and 4.79% [at 38 µM]	6.31 µM (active) and 12.6 µM (active)	-22.6% [at 38 µM] and -16.3% [at 38 µM]	-6.07% [at 38 µM]	> 46 µM	> 46 µM	–	inactive	inactive	inactive	–	inactive	inactive	inactive	inactive	inactive	inactive	inactive	inactive	–
C[C@@]12CC[C@H]3[C@@H](CCC4=C(O)C(=O)CC[C@]43C)[C@H]1CCC2=O	4.24% [at 38 µM]	inactive	-1.14% [at 38 µM]	14.9% [at 38 µM]	> 46 µM	> 46 µM	–	inactive	inactive	inactive	inactive	inactive	inactive	inactive	inactive	inactive	inactive	–	–	–
